In all, about 410,000 compounds went through this assay and about 5,000 (1.2%) were called active. Not shown: some 13% with an inconclusive outcome. Calls come from the whole dose curve; as a rule, active = well fitted inhibition curve with a large enough effect; inconclusive = small, poorly fitted or top-dose-only effect; inactive = no such curve, though single readings can be large or run the other way. For the sample, actives were picked, then their nearest neighbours and some compounds at random.
Experiment: qHTS for Inhibitors of TGF-b; note: nearly all actives have a fitted effect of over 65% in size
Settings: HepG2 CAGA-GFP TGF-b/SMAD3 reporter, GFP fluorescence, 18 h, TGF-beta stimulated, 500 pg/mL final; series mostly up to 46.1 µM; activity, negative = inhibition: at the top concentration
Summary of the method: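 Smad-responsive CAGA-GFP expression was quantified in HEPG2 cells exposed to compounds and 500 pg/mL final TGF-beta for 18 h at 37 degrees C; unstimulated wells defined full inhibition.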
% is set by controls: 0 for no effect and ±100 for the full control effect; potency is the fitted concentration of half-maximal effect.

Which Potency does the source give for `Cc1nc2c(OCc3ccc(Cl)cc3Cl)cccn2c1N(C)CC1CC1` here?
Its Potency is 11.2 µM (active).

For `Cc1ccccc1NCC(=O)N/N=C\c1ccc([N+](=O)[O-])s1`, which Potency is on record?
Its Potency is 11.2 µM (active).

For `O=C1NC[C@H](Cc2ccc(O)cc2)N(C[C@H]2CCCN2C[C@H](Cc2ccccc2)N2C[C@H](Cc3ccccc3)N(CCc3ccccc3)C(=O)C2=O)C1=O`, which “activity, negative = inhibition” value is on record?
The value was -8.11% (inactive).

For `CCOc1ccc(NC(=O)c2c(NC(=O)Cc3ccccc3)sc3c2CCCCC3)cc1`, which “activity, negative = inhibition” value is on record?
Its value is -10.5% (inactive).

Which Potency does the source give for `Cc1ccc(CN2CCC(CNC(=O)c3cnn(-c4ccccc4Cl)c3C3CCN(C(=O)OC(C)(C)C)CC3)CC2)cc1` here?
Its Potency is 15.8 µM (active).

For `CCOC(=O)c1c(NC(=O)c2ccc(S(=O)(=O)N(CC)CC)cc2)sc2c1CCCCC2`, which “activity, negative = inhibition” value is on record?
Its value is -9.19% (inactive).

Which “activity, negative = inhibition” value does the source give for `C/C(=N/Nc1ccc(Cl)cc1)c1cnnc(-c2ccccc2)n1` here?
Its value is 0.78% (inactive).

Which “activity, negative = inhibition” value does the source give for `COc1ccccc1CNC(=O)c1ccc(-n2c(C)cc3c2CCCC3)cc1` here?
Its value is -1.18% (inactive).

For `C/C(=N\NC(=O)CSc1nc2ccccc2c(=O)n1-c1ccccc1C)c1cccs1`, which “activity, negative = inhibition” value is on record?
Its value is -10.3% (inactive).

With `Cc1ccc(-c2noc(-c3nnn(-c4cccc(C(F)(F)F)c4)c3N)n2)cc1` as the compound, how does the “activity, negative = inhibition” value read?
Its value is 9.38% (inactive).

With `CCc1nc2c(OCc3cccc(OC)c3)cccn2c1N(C)C(=O)C(C)C` as the compound, how does the “activity, negative = inhibition” value read?
The value was -1.92% (inactive).

Which Potency does the source give for `CCCCOc1ccc(CN2C(=O)C(=O)c3cc(Br)cc(C)c32)cc1OC` here?
The Potency was 10 µM (active).

Which Potency does the source give for `Cc1ccc(S(=O)(=O)Nc2ccc3c(c2)C(=O)N([C@H](C)CO)C[C@@H](C)[C@@H](CN(C)C(=O)Nc2cccc4ccccc24)O3)cc1` here?
Its Potency is 11.2 µM (active).

Which “activity, negative = inhibition” value does the source give for `Cc1ccc(-n2ncc3c(NCCCn4ccnc4)ncnc32)cc1Cl` here?
Its value is -20.8% (inactive).

For `CCOC(=O)c1ccc(-c2ccc(/C=C(\C#N)C(=O)Nc3ccc(C)cc3)o2)cc1`, which “activity, negative = inhibition” value is on record?
Its value is -1.98% (inactive).

For `Cc1oc2c(c1C(=O)N1CCOCC1)C(=O)c1ccccc1C2=O`, which Potency is on record?
Its Potency is 4.47 µM (active).

For `CC(=O)c1nn(-c2ccc(OC(F)(F)F)cc2)nc1Nc1ccccc1`, which “activity, negative = inhibition” value is on record?
Its value is -3.72% (inactive).

With `C=C(C)C(=O)O[C@H]1C/C(C)=C\C(=O)/C=C(\C)[C@H](O)[C@@H]2OC(=O)C(=C)[C@@H]21` as the compound, how does the Potency read?
Its Potency is 3.55 µM (active).

For `Cc1ccc(NC(=O)CSc2nc3c([nH]c4ccccc43)c(=O)n2-c2ccccc2)c(C)c1`, which “activity, negative = inhibition” value is on record?
Its value is -16.8% (inactive).

With `COc1ccc(-c2ccc(OC)c(C3C4C=CCC(C)C4C(=O)N3Cc3ccccc3)c2)cc1C` (stereo unspecified) as the compound, how does the “activity, negative = inhibition” value read?
Its value is 6.54% (inactive).

Which “activity, negative = inhibition” value does the source give for `COc1cc(OC)c(OC)cc1/C=C1\C=Cc2ccccc21` here?
The value was -25.2% (inactive).

For `CCc1cc2c(cc(C(=O)OC)n2Cc2nc(-c3ccc(C)cc3)oc2C)s1`, which “activity, negative = inhibition” value is on record?
Its value is 2.49% (inactive).

With `O=C(COc1ccccc1C(=O)Nc1ccccc1)Nc1cccc(F)c1` as the compound, how does the “activity, negative = inhibition” value read?
The value was -3.63% (inactive).

For `CCN(CC)c1ccc(NC(=O)Cn2nc3c(cc2=O)CCCC3)c(C)c1`, which “activity, negative = inhibition” value is on record?
The value was 0.157% (inactive).

For `O=C(Nc1ccc(C2CC2(Cl)Cl)cc1)c1cccc([N+](=O)[O-])c1` (stereo unspecified), which Potency is on record?
The Potency was 15.8 µM (active).

With `CCOC(=O)c1c(NC(=O)c2ccc(S(=O)(=O)N3CCCC(C)C3)cc2)sc2c1CCN(C(C)C)C2` (stereo unspecified) as the compound, how does the “activity, negative = inhibition” value read?
The value was -0.37% (inactive).

With `COc1ccccc1-c1ccnc2[nH]n(-c3ccccc3)c(=O)c12` as the compound, how does the “activity, negative = inhibition” value read?
The value was 12.7% (inactive).

For `CC(C)Oc1ccc(NC(=O)c2cc3ccccc3o2)cc1`, which “activity, negative = inhibition” value is on record?
The value was -3.52% (inactive).

With `CC1CCCCC1NC(=O)/C(C#N)=C/C=C/c1ccccc1[N+](=O)[O-]` (stereo unspecified) as the compound, how does the Potency read?
The Potency was 20 µM (active).

Which “activity, negative = inhibition” value does the source give for `COc1cc(NC(=O)c2cc(C3CC3)nc3c2c(C)nn3-c2ccccc2)cc(OC)c1` here?
Its value is 6.51% (inactive).

For `Cc1cccc(C)c1NC(=O)C(Cl)C(=O)c1ccccc1` (stereo unspecified), which Potency is on record?
Its Potency is 11.2 µM (active).

For `Cc1cccc(CC(=O)Nc2cccc(-c3cn4cccnc4n3)c2)c1`, which “activity, negative = inhibition” value is on record?
The value was -7.3% (inactive).

For `Cn1c(N)c(C(=O)COC(=O)/C=C/c2cccc(C(F)(F)F)c2)c(=O)n(C)c1=O`, which “activity, negative = inhibition” value is on record?
The value was -3.63% (inactive).

With `CN(Cc1ccccc1)C(=O)CCS(=O)(=O)c1cc(Br)cc2c1N(C(=O)C1CC1)CC2` as the compound, how does the “activity, negative = inhibition” value read?
The value was 0% (inactive).

Which “activity, negative = inhibition” value does the source give for `Cn1nc(-c2ccccc2)c(-c2ccccc2)c(C(=O)Nc2ccc(S(N)(=O)=O)cc2)c1=O` here?
The value was -0.749% (inactive).

Which “activity, negative = inhibition” value does the source give for `O=C(c1ccccc1)N1CCN(c2cc(-c3ccccc3)nc3cc(-c4cccc(Cl)c4)nn23)CC1` here?
The value was 8.56% (inactive).

With `CCOC(=O)C1CCCN(CC(=O)Nc2cc(C)c3c(=O)oc4ccccc4c3n2)C1` (stereo unspecified) as the compound, how does the “activity, negative = inhibition” value read?
Its value is -2.9% (inactive).

For `CC(NC(=O)CCC(=O)N1CCN(S(=O)(=O)c2ccc(Cl)cc2)CC1)c1ccccc1` (stereo unspecified), which “activity, negative = inhibition” value is on record?
The value was -13.8% (inactive).

Which “activity, negative = inhibition” value does the source give for `Cc1ccc(Cn2cc(CCC(=O)NCc3ccc(OC(C)C)cc3)c3ccccc32)cc1` here?
Its value is -19.7% (inactive).

With `CCN(C(=O)Cn1cc(S(=O)(=O)N2CCN(c3ccccc3F)CC2)c2ccccc2c1=O)c1ccc(C)c(C)c1` as the compound, how does the “activity, negative = inhibition” value read?
The value was -16.8% (inactive).

For `Cc1cc(C)cc(NS(=O)(=O)c2ccc(Oc3ncc(C(F)(F)F)cc3Cl)cc2)c1`, which Potency is on record?
Its Potency is 12.6 µM (active).

Which “activity, negative = inhibition” value does the source give for `CCC1=Nc2cc(C(=O)NCC(C)c3ccccc3)ccc2Sc2ccc(C)cc21` (stereo unspecified) here?
Its value is 4.45% (inactive).

Which “activity, negative = inhibition” value does the source give for `CCNC(=S)N1CCN(c2ncccn2)CC1` here?
Its value is 4.06% (inactive).

Which “activity, negative = inhibition” value does the source give for `COC(=O)c1ccc(NC(=O)CSc2n[nH]c(-c3ccccc3)n2)cc1` here?
The value was -26.8% (inactive).

For `S=C(NCc1ccc(Cl)cc1)NC12CC3CC(CC(C3)C1)C2`, which Potency is on record?
Its Potency is 11.2 µM (active).

For `CCOc1ccccc1NC(=O)CCn1cnnn1`, which “activity, negative = inhibition” value is on record?
The value was 7.48% (inactive).

With `NC(=O)C1CCN(C(=O)c2cccc(NC(=O)c3nsc4ccccc34)c2)CC1` as the compound, how does the “activity, negative = inhibition” value read?
The value was -22.1% (inactive).

With `COc1cc2[nH]c(C)c(CCN3CCN(c4ccccc4)CC3)c2cc1OC` as the compound, how does the “activity, negative = inhibition” value read?
Its value is -37.4% (inactive).

Which “activity, negative = inhibition” value does the source give for `Cc1nnc(SCC(=O)NCc2ccccc2Cl)c2nn(-c3ccccc3)c(C)c12` here?
Its value is -6.97% (inactive).

Which “activity, negative = inhibition” value does the source give for `Cc1ccc2nc(/C(C#N)=C/c3ccccc3F)[nH]c2c1` here?
Its value is -31.6% (inactive).

With `Cc1nnc(SC(C(=O)c2ccccc2)c2ccccc2)[nH]c1=O` (stereo unspecified) as the compound, how does the “activity, negative = inhibition” value read?
The value was 1.93% (inactive).

— PubChem BioAssay AID588855 (National Center for Advancing Translational Sciences (NCATS), 2011)
